Experimental data from PubChem BioAssay (Tox21).
Records with an inconclusive call do not appear. Where a call stands in place of a potency, no number is given. Values without a mark were called inactive. Calls of active or inactive are those of the source. The call rests on the fitted dose curve.

The compounds below were run against 5-hydroxytryptamine receptor 2A (Homo sapiens) (UniProt P28223) (assay: 5-hydroxytryptamine receptor 2A (HTR2A) small molecule agonists, cell-based qHTS assay (AID 1963587; further: nearly all actives have a fitted effect of over 30% in size)). Details: HTR2A-CHO cells, calcium flux fluorescence, agonist mode; series mostly up to 76.8 µM.
Description: National Center for Advancing Translational Sciences [NCATS]
Division of Preclinical Innovation [DPI]
U.S. Environmental Protection Agency [EPA]
National Institutes of Environmental Health Sciences [NIEHS]
National Toxicology Program [NTP]
U.S. Food and Drug Administration [FDA]
The HTR2A receptor is a subtype of the 5-HT2 receptor that belongs to the serotonin receptor family and is a G protein-coupled receptor (GPCR). The HTR2A-CHO cell line stably expressing human 5-hydroxytryptamine receptor 2A (HTR2A) can be used for screening agonists of interactions between 5-HT2 and its ligands. The HTR2A-CHO calcium flux assay is a homogeneous fluorescence-based assay for detecting the intracellular calcium level using FDSS kinetic plate reader system.
HTR2A-CHO cells were dispensed at 2000 cells/3uL/well in 1536-well black-clear bottom plates using a Multidrop Dispenser. After the assay plates were incubated at a 37 C/5% CO2 incubator for 18 h, 3 uL of Dye Loading Buffer was transferred to the assay plate by a Flying Reagent Dispenser. The assay plates were incubated at 37 C for 1h. For agonist mode, 23 nL of compounds dissolved in DMSO, positive controls or DMSO only was transferred to the assay plate by a pin tool. The fluorescence intensity in the plates was measured using FDSS 7000EX kinetic plate reader for 2 min at 1 sec intervals.

Chain of 5-hydroxytryptamine receptor 2A (Homo sapiens) (P28223 whole entry, looked up): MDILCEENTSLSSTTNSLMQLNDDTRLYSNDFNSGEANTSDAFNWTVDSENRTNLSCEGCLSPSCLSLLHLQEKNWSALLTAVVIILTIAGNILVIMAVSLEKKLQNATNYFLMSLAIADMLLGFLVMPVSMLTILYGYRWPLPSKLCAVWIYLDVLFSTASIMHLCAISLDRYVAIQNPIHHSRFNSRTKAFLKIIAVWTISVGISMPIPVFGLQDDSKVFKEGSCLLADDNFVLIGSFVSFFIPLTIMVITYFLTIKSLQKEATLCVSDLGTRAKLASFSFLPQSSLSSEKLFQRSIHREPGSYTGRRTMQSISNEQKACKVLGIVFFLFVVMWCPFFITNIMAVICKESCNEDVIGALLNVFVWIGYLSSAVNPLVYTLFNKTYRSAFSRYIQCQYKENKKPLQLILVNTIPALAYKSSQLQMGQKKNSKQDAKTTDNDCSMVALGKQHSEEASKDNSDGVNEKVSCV

SMILES | Potency | activation
CN(C)c1ccc(SC#N)cc1 | inactive | 
c1ccc(Sc2ccccc2)cc1 | inactive | 
COC(=O)CCS | inactive | 
CN(C)CCN(C)CCO | inactive | 
C#C[C@]1(OC(C)=O)CC[C@H]2[C@@H]3CCC4=C/C(=N/O)CC[C@@H]4[C@H]3CC[C@@]21CC | inactive | 
C=Cc1ccc(S(=O)(=O)O)cc1 | inactive | 
O=[N+]([O-])c1ccc(Nc2ccc(Nc3ccccc3)c(S(=O)(=O)O)c2)c([N+](=O)[O-])c1 | inactive | 
CN1CCC(Nc2ncc3ncnc(Nc4ccc(F)c(Cl)c4)c3n2)CC1 | inactive | 
CC1(C)O[C@@H]2C[C@H]3[C@@H]4CCC5=CC(=O)C=C[C@]5(C)[C@H]4[C@@H](O)C[C@]3(C)[C@]2(C(=O)CO)O1 | inactive | 
C=C(C)C(=O)OCCOc1ccccc1 | inactive | 
CC(O)CN (stereo not given) | inactive | 
O=C(O)CN(CCOCCOCCN(CC(=O)O)CC(=O)O)CC(=O)O |  | -0.693% [at 0.292 µM]
CC(C)c1ccccc1 | inactive | 
O=C(O)[C@@H]1CSCN1 | inactive | 
C[N+]1(C)CCC(OC(=O)C(O)(c2ccccc2)C2CCCC2)C1 (stereo not given) | inactive | 
CCCCCCCCS(=O)C(C)Cc1ccc2c(c1)OCO2 (stereo not given) | inactive | 
CCOC(=O)CC(=O)c1ccccc1 | inactive | 
O=S(=O)(c1ccc(OCc2ccccc2)cc1)c1ccccc1O | inactive | 
O=C(Nc1ccccc1)OCC(CN1CCCCC1)OC(=O)Nc1ccccc1 (stereo not given) | inactive | 
CC1(CN2CCC(n3c(=O)[nH]c4ccccc43)CC2)OCc2ccccc2-n2cccc21 (stereo not given) | inactive | 

SMILES | Potency | activation
Cc1ccc2c(Br)cc(Br)c(O)c2n1 | inactive | 
COC(=O)C1=C(C)NC(C)=C(C(=O)O[C@@H]2CCCN(Cc3ccccc3)C2)[C@@H]1c1cccc([N+](=O)[O-])c1 | inactive | 
C[C@@H]1C[C@H]2[C@@H]3CCC4=CC(=O)C=C[C@]4(C)[C@@]3(F)[C@@H](O)C[C@]2(C)[C@@]1(O)C(=O)COC(=O)c1ccncc1 | inactive | 
NNc1nc(-c2ccc(N)cc2)cs1 | inactive | 
Cc1cc(O)c2c(c1)C(=O)c1cc(O)cc(O)c1C2=O | inactive | 
CCCCCCCC/C=C\CCCCCCCC(=O)N(CCO)CCO | inactive | 
Nc1nc2ccccc2n1Cc1ccc(F)cc1 | inactive | 
CN(C)[C@@H]1C(=O)C(C(N)=O)=C(O)[C@@]2(O)C(=O)C3=C(O)c4c(O)cccc4C[C@H]3C[C@@H]12 | inactive | 
CCc1nn(CCCN2CCN(c3cccc(Cl)c3)CC2)c(=O)n1CCOc1ccccc1 | inactive | 
CCN(C(=O)N(CC)c1ccccc1)c1ccccc1 | inactive | 
CC(CC(=O)Cl)CC(C)(C)C (stereo not given) | inactive | 
CCCCCCCCCCCCOCCOCCOCCOCCOCCOCCOCCOCCOCCO | inactive | 
CCCCCCCCCCCCSC#N | inactive | 
CC(C)COC(=O)c1ccc(O)cc1 | inactive | 
CCCc1ccccc1O | inactive | 
O=C(Cl)c1cccc([N+](=O)[O-])c1 | inactive | 
NC(=O)c1cc[n+](CC2=C(C(=O)[O-])N3C(=O)[C@@H](NC(=O)Cc4cccs4)[C@H]3SC2)cc1 | inactive | 
O=[N+]([O-])c1cc(N(CCO)CCO)ccc1NCCO | inactive | 
C=CC(=O)Nc1cc2c(Nc3ccc(F)c(Cl)c3)ncnc2cc1OCCCN1CCOCC1 | inactive | 
Clc1ccc(C(Cn2ccnc2)OCc2ccsc2Cl)c(Cl)c1 (stereo not given) | inactive | 
